Potency and affinity values are given separately. Inconclusive results are not listed. Calls of active or inactive are those of the source. Unless noted, how the calls were made is not given here.
Assays:
[1] = RMG-1 ovarian cancer cell viability loss – cherry-pick, dose response (AID 687029;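 active means signal drop whose fitted half-maximal concentration is at most twice the top valid dose, in every test run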;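 further: cells exposed to compound for 96 hours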); conditions: RMG-1 viability, CellTiterGlo ATP luminescence, 96 h; series mostly up to 35 µM
[2] = IOSE-T80 viability loss, PAX8-independent line – cell-based, cherry-pick, selectivity assay for PAX8 inhibitor project, dose response (AID 687032;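 active means fitted half-maximal concentration for viability loss no higher than twice the top valid dose, in every repeat run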;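 further: cells exposed to compound for 96 h before reading; 0% = neutral control wells and -100% = 2 µM mitoxantrone kill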); conditions: CellTiterGlo ATP luminescence, 96 h; series mostly up to 35 µM
[3] = CMV-driven luciferase expression suppression in HEK293 – cell-based, luminescence, dry powder, counter-screen for Pax8 inhibitor project, dose response (AID 743020;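 active means signal-lowering compounds whose fitted half-maximal concentration is at or below twice the top tested dose in every run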;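 further: HEK293 cells stably expressing the CMV luciferase reporter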); conditions: HEK293 CMV-luciferase reporter, SteadyGlo luminescence, 24 h; series mostly up to 35 µM
[4] = A2780 cell killing – plate reader, dry powder samples, cytotoxicity control, dose response (AID 743046); conditions: A2780 ovarian cancer cytotoxicity; series mostly up to 35 µM;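 further: 0% = neutral control wells and -100% = cytotoxic reference compound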
[5] = OVCAR8 cell viability loss – plate reader, dry powder samples, PAX8 project, dose response (AID 743197); conditions: series mostly up to 35 µM
[6] = toxicity toward immortalized ovarian surface epithelium – cell-based, plate reader, dry powder samples, cytotoxicity control for PAX8 inhibitor project, dose response (AID 743045); conditions: IOSE-T80 ovarian epithelial cells; series mostly up to 35 µM;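 further: 0% = neutral control median and -100% = positive control median; more negative values mean more cell killing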
[7] = IGROV1 cell killing – plate reader, dry powder samples, PAX8 inhibitor project, dose response (AID 743043); conditions: IGROV1 ovarian cancer cell cytotoxicity; series mostly up to 35 µM;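 further: more negative means fewer viable cells or more cytotoxicity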
[8] = OVCAR-3 cell viability loss – plate reader, dry powder samples, PAX8 inhibitor project, dose response (AID 743044); conditions: NIH:OVCAR-3 ovarian cancer cell viability; max activity: at 35 µM, hits give low values unless noted; series mostly up to 50 µM
[9] = general cell-killing toxicity readout – plate reader, dry powder samples, cytotoxicity control for PAX8 inhibitor project, dose response (AID 743021); conditions: cell line, non-specific cytotoxicity counter-screen; series mostly up to 35 µM

Measured: max activity

COc1ccc(S(=O)(=O)Nc2ccc3c(c2)C(=O)N([C@@H](C)CO)C[C@H](C)[C@H](CN(C)Cc2ccc(C(F)(F)F)cc2)OCCCC[C@H](C)O3)cc1
inactive: [1] | [2] | [3] | [4] | [5]

C[C@@H]1CCCCO[C@H](CN(C)Cc2ccc(Cl)c(Cl)c2)[C@@H](C)CN([C@@H](C)CO)C(=O)c2cc(NC(=O)c3ccccc3)ccc2O1
inactive: [1] | [2] | [3] | [6] | [4]

Cc1ccc(S(=O)(=O)Nc2ccc3c(c2)CC(=O)N([C@@H](C)CO)C[C@H](C)[C@@H](CN(C)Cc2ccc(Oc4ccccc4)cc2)O3)cc1
inactive: [1] | [2] | [3] | [7] | [5]

Fc1cccc(CN2C[C@@H]3N[C@H](C2)[C@@H]3c2ccc(-c3cccc(F)c3)cc2)c1
inactive: [1] | [2] | [3] | [7] | [4]

COc1ccc(NC(=O)N2CC(=O)N3[C@@H](CO)[C@@H](c4ccc(/C=C/c5ccccc5)cc4)[C@@H]3C2)cc1
inactive: [1] | [2] | [3] | [8] 30.3% [at 16 µM, hits give low values] | [6] | [4]

C[C@@H]1CCCCO[C@H](CN(C)CC2CCCCC2)[C@H](C)CN([C@H](C)CO)C(=O)c2cc(NS(=O)(=O)c3ccccc3)ccc2O1
inactive: [1] | [2] | [3] | [6] | [4]

Cc1ccc(-c2ccc(C3[C@@H]4CN(C(=O)Nc5ccc(C(F)(F)F)cc5)C[C@H]3N4)cc2)cc1 (some centres undefined)
inactive: [1] | [2] | [3] | [7] | [4]

O=C(c1ccc(F)cc1)N1CC(=O)N2[C@@H](CO)[C@@H](c3ccc(C#Cc4ccc(F)cc4)cc3)[C@@H]2C1
inactive: [1] | [2] | [3] | [6] | [4]

C[C@@H]1CN([C@@H](C)CO)C(=O)Cc2cc(NS(=O)(=O)c3ccccc3)ccc2O[C@H]1CN(C)Cc1ccc(C(F)(F)F)cc1
inactive: [1] | [2] | [3] | [6] | [4]

CCS(=O)(=O)N1CC(=O)N2[C@H](CO)[C@@H](c3ccc(-c4ccccc4F)cc3)[C@H]2C1
inactive: [1] | [2] | [3] | [6] | [4]

C[C@@H]1CN([C@H](C)CO)C(=O)c2cc(NC(=O)CCCCCC(=O)Nc3ccccc3N)ccc2O[C@@H]1CN(C)Cc1ccc(C(F)(F)F)cc1
not listed: [7] | [8] | [9]
inactive: all other assays above

C[C@H](CO)N1C[C@H](C)[C@@H](CN(C)Cc2ccc(-c3ccccc3)cc2)Oc2ccc(NS(=O)(=O)c3ccccc3)cc2CC1=O
inactive: [1] | [2] | [3] | [8] 6.95% | [6] | [5]

C[C@H](CO)N1C[C@H](C)[C@@H](CN(C)S(=O)(=O)c2ccc(Cl)cc2)OCCCC[C@H](C)Oc2ccc(NS(=O)(=O)c3cccs3)cc2C1=O
inactive: [1] | [2] | [3] | [7] | [4]

Cc1ccc(S(=O)(=O)Nc2ccc3c(c2)C(=O)N([C@H](C)CO)C[C@H](C)[C@H](CN(C)Cc2ccc(C(F)(F)F)cc2)OCCCC[C@H](C)O3)cc1
inactive: [1] | [2] | [3] | [7] | [4]

C[C@@H]1CN([C@@H](C)CO)C(=O)Cc2cc(NS(=O)(=O)c3ccc(Cl)cc3)ccc2O[C@@H]1CN(C)CC1CCCCC1
not listed: [7] | [8] | [9]
inactive: all other assays above

Cc1ccccc1-c1ccc([C@@H]2[C@H](CO)N3CCCCN(C(=O)Nc4cccc(F)c4)C[C@@H]23)cc1
not listed: [7] | [8] | [9]
inactive: all other assays above

COc1ccc2c3c(n(C)c2c1)[C@H](CO)NCC31CCN(Cc2cc(-c3ccccc3)on2)CC1
inactive: [1] | [2] | [3] | [8] 40.6% [at 0.5 µM, hits give low values] | [6] | [4]

CCc1cnc(N2[C@@H](C#N)[C@@H](c3ccc(C#CC(C)C)cc3)[C@@H]2CO)s1
inactive: [1] | [2] | [3] | [8] 27.5% [at 1 µM, hits give low values] | [6] | [5]

C[C@H](CO)N1C[C@H](C)[C@@H](CN(C)S(=O)(=O)c2ccc(Cl)cc2)OCCCC[C@H](C)Oc2ccc(NS(=O)(=O)c3ccccc3)cc2C1=O
not listed: [6] | [8] | [9]
inactive: all other assays above

O=C(C1CCC1)N1CC(=O)N2[C@H](CO)[C@H](c3ccc(C#CCc4ccccc4)cc3)[C@H]2C1
inactive: [1] | [2] | [3] | [6]

COc1ccc(-c2ccc3c(c2)[C@H]2[C@H](CCN2S(=O)(=O)c2ccc(F)cc2)[C@H](CO)N3C)cc1
inactive: [1] | [2] | [3] | [6] | [4]

COc1ccc(NC(=O)Nc2ccc3c(c2)C(=O)N([C@H](C)CO)C[C@@H](C)[C@H](CN(C)Cc2ccc(C(F)(F)F)cc2)OCCCC[C@H](C)O3)cc1
inactive: [1] | [2] | [3] | [6] | [4]

C[C@H](CO)N1C[C@H](C)[C@H](CN(C)Cc2ccc(C(F)(F)F)cc2)OCCCC[C@H](C)Oc2ccc(NC(=O)Cc3ccccc3)cc2C1=O
inactive: [1] | [2] | [3] | [6]

Cc1ccccc1-c1ccc(C2[C@@H]3CN(C(=O)Nc4cccc(F)c4)C[C@H]2N3)cc1 (some centres undefined)
not listed: [7] | [8] | [9]
inactive: all other assays above

CCS(=O)(=O)N1Cc2ccccc2CC1C(=O)Nc1nnc(SCc2c(Cl)cccc2Cl)s1 (centres undefined)
inactive: [1] | [2] | [9]

CC(=NNC(=S)N1CCC1)c1ccccn1
inactive: [1] | [2] | [9]

COc1cc(OC)c(NC2=CC(=O)C(=O)c3ccccc32)cc1Cl
inactive: [1] | [2] | [9]

C[C@H]1CCCCO[C@H](CN(C)C(=O)Nc2ccc(C(F)(F)F)cc2)[C@@H](C)CN([C@@H](C)CO)C(=O)c2cc(NS(=O)(=O)c3ccc(Cl)cc3)ccc2O1
inactive: [1] | [2] | [9]

Cc1cc(NC(=O)c2ccc([N+](=O)[O-])o2)ccc1NC(=O)c1ccco1
inactive: [1] | [2] | [9]

COc1cc(/C=N\NC(=O)c2ccc(-c3ccccc3)cc2)cc(OC)c1OC(C)=O
inactive: [1] | [2] | [9]

CNC[C@@H](CC1CCCCC1)NC[C@H](CC(C)C)NCCc1cccc(C(F)(F)F)c1
inactive: [1] | [2] | [9]

CS(=O)(=O)Nc1ccc2c(c1)[C@@H]1C[C@@H](CC(=O)NCc3ccc(Oc4ccccc4)cc3)O[C@@H](CO)[C@@H]1O2
inactive: [1] | [2] | [9]

O=C(CCCN1C(=O)/C(=C\c2cccc(Br)c2)SC1=S)Nc1cccnc1
inactive: [1] | [2] | [9]

O=C(Nc1cccc(F)c1)N1C[C@@H]2N[C@H](C1)C2c1ccc(-c2ccc(F)cc2)cc1 (some centres undefined)
inactive: [1] | [2] | [3] | [4] | [5]

O=C(Nc1ccc([N+](=O)[O-])cc1)Nc1nc(-c2ccc(Cl)s2)cs1
inactive: [1] | [2] | [9]

COc1cccc2c1C(=O)c1c(O)c3c(c(O)c1C2=O)CC(O)(C(C)=O)CC3OC1CC(N(C)C)C(O)C(C)O1 (centres undefined)
inactive: [1] | [2] | [9]

Oc1c(I)cc(I)c2cccnc12
inactive: [1] | [2] | [9]

COc1ccccc1-n1cc([C@@H]2C[C@H]3CN(c4ccccc4)C(=O)[C@]34CCCN24)cn1
inactive: [1] | [2] | [9]

Cn1cc(C2=C(c3ccc(Cl)cc3Cl)C(=O)NC2=O)c2ccccc21
inactive: [1] | [2] | [9]

C#CCN(C[C@@H]1[C@@H](OC(=O)Nc2cccs2)[C@@H](OC(=O)Nc2cccs2)Cn2c(=O)ccc(=O)n21)S(=O)(=O)c1ccc(C)cc1
inactive: [1] | [2] | [9]

CC[C@@]1(O)C(=O)OCc2c1cc1n(c2=O)Cc2cc3c(N)cccc3nc2-1
inactive: [1] | [2] | [9]

COc1cc(/C=C2\COC/C(=C\c3cc(OC)c(OC)c(OC)c3)C2=O)cc(OC)c1OC
inactive: [1] | [2] | [9]

Cn1nnnc1Sc1ncnc2scc(-c3cccc(F)c3)c12
inactive: [1] | [2] | [9]

C=C1C(=O)[C@]23C[C@H]1CCC2[C@]1(C)CCC[C@@](C)(C(=O)O)C1C[C@@H]3O (some centres undefined)
inactive: [1] | [2] | [9]

N#C[C@H]1[C@@H](c2ccc(C#Cc3ccc(F)cc3)cc2)[C@H](CO)N1C(=O)Nc1ccc(F)cc1
inactive: [1] | [2] | [3] | [5]

C=C1C(=O)O[C@@H]2C[C@@H](C)[C@@H]3C=CC(=O)[C@@]3(C)[C@@H](OC(C)=O)[C@H]12
inactive: [1] | [2] | [9]

CC(=O)Nc1cc(-c2cccc(C(=O)NCCN(C)C)c2)cn2c(-c3cccc(C(F)(F)F)c3)cnc12
inactive: [1] | [2] | [9]
